This passage reports growth inhibition results from PubChem BioAssay (NCI).

Compounds without any hit were thinned out: in the full panel of roughly 79,000, 15% have a hit. Unmarked numbers belong to inactive results. Calls of active or inactive are those of the source. Cut-off read from the data, not from the text of the source: active = growth inhibition above about 70%; inactive = the rest.

Assay [1] can be described thus: NCI Yeast Anticancer Drug Screen. Data for the rad50 strain (AID 155).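 Note: 0% = growth of vehicle-only cultures of the same strain.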 The conditions noted are these: S. cerevisiae rad50 strain growth inhibition; at 50.0 µM; active compounds read high. Put shortly:
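Cells are treated with compound, grown, and their growth is then scored against vehicle-only cultures of the same repair-deficient yeast strain.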

A short description of assay [2]: NCI Yeast Anticancer Drug Screen. Data for the mec2-1 strain (AID 157). The conditions noted are these: S. cerevisiae mec2-1 strain, at 50.0 µM, active compounds read high. Put shortly:
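Readout is yeast growth inhibition, normalised to vehicle-treated controls, in the mec2-1 strain exposed to compound.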

A short description of assay [3]: NCI Yeast Anticancer Drug Screen. Data for the sgs1 mgt1 strain (AID 161).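 Note: 0% = growth of cultures given vehicle only.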 The conditions noted are these: S. cerevisiae sgs1 mgt1 strain, at 50.0 µM, active compounds read high. Put shortly: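 Yeast cells carrying a defined DNA-repair defect were exposed to test compounds. Growth inhibition was measured relative to vehicle-treated controls.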
The nature of assay [4]: NCI Yeast Anticancer Drug Screen. Data for the cln2 rad14 strain (AID 165).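 Note: 0% = growth equal to vehicle treated cultures.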 The conditions noted are these: S. cerevisiae cln2 rad14 strain, at 50.0 µM, active compounds read high. Put shortly: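 Relative to vehicle controls, growth inhibition of compound-treated cln2 rad14 yeast was recorded.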
Assay [5] in a line: NCI Yeast Anticancer Drug Screen. Data for the bub3 strain (AID 167). The conditions noted are these: S. cerevisiae bub3 mutant strain, at 50.0 µM, active compounds read high. Put shortly: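 Part of a panel of yeast mutants defective in DNA damage repair or cell cycle regulation. Each strain is grown with compound, and inhibition is calculated relative to solvent-treated cultures.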

Assay [6] in a line: NCI Yeast Anticancer Drug Screen. Data for the mlh1 rad18 strain (AID 175). The conditions noted are these: S. cerevisiae mlh1 rad18 strain growth inhibition; at 50.0 µM; active compounds read high. Put shortly: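 Test agents were incubated with a yeast strain of defined genotype (DNA damage repair defect). Inhibition of growth was derived by comparison with vehicle-exposed cultures.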

Consider `O=Nc1ccc(O)cc1O`, for which the growth inhibition in assay [1] is 16.9%; in assay [2], 2.5%; in assay [3], 1.15%; in assay [4] it was -38.6%; in assay [5], 33.3%; in assay [6] it was 19.1%.

On to `COc1cc(OC)c2[nH]c3c(c(=O)c2c1)C(=O)c1[nH]c2c(OC)cc(OC)cc2c(=O)c1C3=O`, for which the growth inhibition in assay [1] was 26.8%; in assay [2] it was 4.55%; in assay [3], 12.8%; in assay [4] it was 17.4%; in assay [5] it was -3.55%; in assay [6] it was 19.9%.

`Cc1cc(=O)oc2c(C(=O)/C=C/N(C)C)c(O)ccc12`: the growth inhibition was -29.9% in assay [1]; 4.1% in assay [2]; 7.85% in assay [3]; 0.25% in assay [4]; 9.95% in assay [5]; 7.7% in assay [6].

For `COc1ccc(NC2=CC(=O)C(=O)c3ccccc32)nn1`, the growth inhibition in assay [1] is -4%; in assay [2], 4.8%; in assay [3], -19.8%; in assay [4], -34.8%; in assay [5] it was -1.65%; in assay [6] it was -16%.

Consider `Nc1c(Cl)cc(Cl)cc1C(=O)O`, for which the growth inhibition in assay [1] was -5.05%; in assay [2], -10.5%; in assay [3] it was 0.35%; in assay [4], -28.7%; in assay [5], -11.2%; in assay [6], -16.1%.

As to `CCc1ccc[n+](-c2ccncc2CC)c1`, the growth inhibition is -7.9% in assay [1]; -9.55% in assay [2]; -9.15% in assay [3]; -12.9% in assay [4]; 2.8% in assay [5]; -9.8% in assay [6].

With `CCOC(=O)C(CCCCS(=O)(=O)O)C(=O)OCC`, the growth inhibition in assay [1] was -12.3%; in assay [2], -9.35%; in assay [3] it was -18.9%; in assay [4], -35%; in assay [5], -5.25%; in assay [6], 11.2%.

As for `N#Cc1c2c([nH]c(=O)c1C#N)CCCC2`, the growth inhibition is 15.5% in assay [1]; 10.5% in assay [2]; 3.2% in assay [3]; 9.15% in assay [4]; -8.75% in assay [5]; -23.1% in assay [6].

On to `Cc1ccccc1NC(=O)Nc1ccccc1C`, for which the growth inhibition was -3.8% in assay [1]; -15.3% in assay [2]; 3.45% in assay [3]; -23% in assay [4]; -20.2% in assay [5]; -11.9% in assay [6].

Consider `Clc1ccc(Cl)c(Nc2ccnc(SCc3ccccc3)n2)c1`, for which the growth inhibition was 42.1% in assay [1]; 25.9% in assay [2]; -27.5% in assay [3]; 14.4% in assay [4]; -7% in assay [5]; 24.9% in assay [6].

Take `N#CCCN(c1ccc(C=Nc2ccc(C(=O)O)cc2)cc1)S(=O)(=O)c1ccccc1`: the growth inhibition in assay [1] was -0.1%; in assay [2], -29.6%; in assay [3] it was 7.4%; in assay [4] it was 5.75%; in assay [5], 19.9%; in assay [6], -11.1%.

Turning to `O=c1[nH]c(-c2ccc(-c3nc4cc([N+](=O)[O-])ccc4c(=O)[nH]3)cc2)nc2cc([N+](=O)[O-])ccc12`, the growth inhibition in assay [1] is -33%; in assay [2] it was -13.8%; in assay [3], -26.7%; in assay [4], -6.9%; in assay [5] it was -24.5%; in assay [6] it was -13.3%.

Turning to `CSc1nc2ccc(NCn3c(=O)sc4cc(Br)ccc43)cc2s1`, the growth inhibition in assay [1] is 1%; in assay [2] it was 38.9%; in assay [3], 4.6%; in assay [4], 30.9%; in assay [5], 65.5%; in assay [6] it was 42%.

Consider `O=S(=O)(O)C(O)c1ccccc1` (stereo unspecified), for which the growth inhibition in assay [1] is 1.25%; in assay [2], -2.85%; in assay [3], -8.85%; in assay [4], -10.9%; in assay [5] it was -15.1%; in assay [6] it was -6.2%.

As for `O=c1[nH]c(NCc2ccncc2)nc2nc[nH]c12`, the growth inhibition in assay [1] was 10.2%; in assay [2] it was -3.8%; in assay [3], -14.8%; in assay [4], 3.1%; in assay [5], -21.1%; in assay [6] it was -52%.

Consider `O=C1NN2CCN=C2c2ccccc21`, for which the growth inhibition in assay [1] was -60.5%; in assay [2], -30%; in assay [3] it was -22.7%; in assay [4], -16.4%; in assay [5], -6.5%; in assay [6], -16.4%.

Regarding `O=[N+]([O-])c1cccc(NSNc2cccc([N+](=O)[O-])c2)c1`, the growth inhibition in assay [1] was 18.1%; in assay [2], 23.9%; in assay [3], 25.6%; in assay [4], 23.1%; in assay [5], 6.45%; in assay [6] it was 11%.

For the compound `O=C(CO)CC(=O)C(=O)Nc1nc([N+](=O)[O-])cs1`, the growth inhibition in assay [1] is -18.1%; in assay [2] it was -31.8%; in assay [3], 21%; in assay [4] it was 7.9%; in assay [5], -16.1%; in assay [6], -21.5%.

In the case of `O=[N+]([O-])c1ccc(S(=O)c2ccc(Cl)cc2)c2c1no[n+]2[O-]` (stereo unspecified), the growth inhibition was 98.5% (active) in assay [1]; 99.4% (active) in assay [2]; 98.7% (active) in assay [3]; 32% in assay [4]; 76.1% (active) in assay [5]; 99.2% (active) in assay [6].

Turning to `CONS(=O)c1ccc(Cl)cc1` (stereo unspecified), the growth inhibition in assay [1] was 10.8%; in assay [2], 28.2%; in assay [3], 6.35%; in assay [4], -27.2%; in assay [5], 4.95%; in assay [6], 11%.

For `CC(=O)Oc1ccc(C(C)(C)C)cc1`, the growth inhibition in assay [1] was 10.7%; in assay [2], -7.25%; in assay [3], 1.55%; in assay [4], -11.7%; in assay [5] it was -4.1%; in assay [6] it was 5.15%.
